# PubChem BioAssay (NCI)
# About 79,000 compounds went through this panel and 15% of them were active in at least one assay; those are over-represented in the sample as a whole. Unmarked numbers belong to inactive results. The source made the active and inactive calls. No stated cut-off is given here; in the data, active means growth inhibition above about 70%; inactive means the rest.
# Assays:
# [1] = NCI Yeast Anticancer Drug Screen. Data for the rad52 strain (AID 147);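 further: 0% = growth of vehicle-treated control cultures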; conditions: S. cerevisiae rad52 mutant growth inhibition, stronger effect = higher value
# Summary of the method: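 Yeast strain carrying a DNA damage repair alteration was exposed to test compounds. Growth inhibition was measured relative to vehicle-treated controls.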
# [2] = NCI Yeast Anticancer Drug Screen. Data for the rad50EPP+ strain (AID 151);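 further: 0% = growth of vehicle-treated control cultures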; conditions: S. cerevisiae rad50 mutant strain, stronger effect = higher value
# Summary of the method: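 Yeast strain carrying rad50 alteration (rad50EPP+) exposed to compounds; growth inhibition measured relative to vehicle-treated controls.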
# [3] = NCI Yeast Anticancer Drug Screen. Data for the rad50 strain (AID 155);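 further: 0% = growth of vehicle-only cultures of the same strain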; conditions: S. cerevisiae rad50 strain growth inhibition, stronger effect = higher value
# Summary of the method: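 Relative growth inhibition (compound vs vehicle) was measured in yeast with a defined repair-gene alteration.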
# [4] = NCI Yeast Anticancer Drug Screen. Data for the mec2-1 strain (AID 157); conditions: S. cerevisiae mec2-1 strain, stronger effect = higher value
# Summary of the method: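 mec2-1 yeast strain, carrying an alteration in DNA damage repair or cell cycle control, was exposed to compounds; growth inhibition was measured relative to vehicle-treated controls.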
# [5] = NCI Yeast Anticancer Drug Screen. Data for the rad14 strain (AID 159);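 further: 0% = growth of vehicle-treated control cultures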; conditions: S. cerevisiae rad14 strain growth inhibition, stronger effect = higher value
# Summary of the method: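 Screen for anticancer potential: a yeast strain altered in DNA damage repair is grown with compound, and reduced growth is quantified against vehicle controls.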
# [6] = NCI Yeast Anticancer Drug Screen. Data for the sgs1 mgt1 strain (AID 161);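 further: 0% = growth of cultures given vehicle only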; conditions: S. cerevisiae sgs1 mgt1 strain, stronger effect = higher value
# Summary of the method: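 Percent growth inhibition was derived by comparing compound-exposed mutant yeast with vehicle-exposed cultures. The strain carries alterations in DNA damage repair.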
# [7] = NCI Yeast Anticancer Drug Screen. Data for the cln2 rad14 strain (AID 165);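 further: 0% = growth equal to vehicle treated cultures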; conditions: S. cerevisiae cln2 rad14 strain, stronger effect = higher value
# Summary of the method: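 Yeast carrying cln2 and rad14 alterations (cell cycle control and DNA damage repair) were exposed to compounds. Growth inhibition was measured against vehicle-treated controls.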
# [8] = NCI Yeast Anticancer Drug Screen. Data for the bub3 strain (AID 167); conditions: S. cerevisiae bub3 mutant strain, stronger effect = higher value
# Summary of the method: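 Screening used yeast with an engineered genetic alteration affecting cell cycle control. Compound-exposed cultures were compared with vehicle cultures, and reduced growth was taken as inhibition.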
# [9] = NCI Yeast Anticancer Drug Screen. Data for the wt2 strain (AID 169);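 further: 0% = growth of vehicle-treated yeast cultures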; conditions: S. cerevisiae wt2 strain growth inhibition, stronger effect = higher value
# Summary of the method: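 Yeast cells were exposed to test compounds, and growth inhibition was measured relative to vehicle-treated controls.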
# [10] = NCI Yeast Anticancer Drug Screen. Data for the mlh1 strain (AID 171);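 further: 0% = growth of vehicle-treated control cultures of the same strain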; conditions: S. cerevisiae mlh1 strain growth inhibition, stronger effect = higher value
# Summary of the method: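 Yeast carrying a defined genetic alteration in DNA damage repair or cell cycle control were exposed to test compounds. Growth inhibition was measured relative to vehicle-treated controls.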
# [11] = NCI Yeast Anticancer Drug Screen. Data for the sgs1 strain (AID 173);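 further: 0% = growth of vehicle-only control cultures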; conditions: S. cerevisiae sgs1 mutant, stronger effect = higher value
# Summary of the method: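 Yeast mutant strains carrying defined defects in DNA damage repair or cell cycle control were exposed to test compounds. Growth inhibition was scored against vehicle-treated controls.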
# [12] = NCI Yeast Anticancer Drug Screen. Data for the mlh1 rad18 strain (AID 175); conditions: S. cerevisiae mlh1 rad18 strain growth inhibition, stronger effect = higher value
# Summary of the method: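 Growth inhibition of the yeast strain was measured after compound exposure and expressed relative to vehicle-treated controls. The strain carries defined defects in DNA damage repair.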
# [13] = NCI Yeast Anticancer Drug Screen. Data for the rad18 strain (AID 177); conditions: S. cerevisiae rad18 mutant growth inhibition, stronger effect = higher value
# Summary of the method: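 Yeast carrying a defined DNA damage repair alteration were exposed to compounds. Growth inhibition was expressed relative to vehicle-treated controls.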
# [14] = at 5.0 µM (retest, dose inferred, filed as 0.5)
# [15] = at 50.0 µM (retest, dose inferred, filed as 5.0)
smiles,measurement,setting,value
CSC(=S)Nc1cc(C)ccn1,growth inhibition,[1]; at 1.2 µM,-5%
same,growth inhibition,[1]; at 3.7 µM,6%
same,growth inhibition,[1]; at 11.0 µM,37%
same,growth inhibition,[1]; at 33.0 µM,38%
same,growth inhibition,[1]; at 100.0 µM,82% (active)
same,growth inhibition,[2]; at 1.2 µM,-7%
same,growth inhibition,[2]; at 3.7 µM,-15%
same,growth inhibition,[2]; at 11.0 µM,29%
same,growth inhibition,[2]; at 33.0 µM,89% (active)
same,growth inhibition,[2]; at 100.0 µM,91% (active)
same,growth inhibition,[3]; at 1.2 µM,12%
same,growth inhibition,[3]; at 3.7 µM,15%
same,growth inhibition,[3]; [14],60%
same,growth inhibition,[3]; at 11.0 µM,64%
same,growth inhibition,[3]; at 33.0 µM,84% (active)
same,growth inhibition,[3]; [15],99% (active)
same,growth inhibition,[3]; at 50.0 µM,84.8% (active)
same,growth inhibition,[3]; at 100.0 µM,92% (active)
same,growth inhibition,[4]; at 1.2 µM,-19%
same,growth inhibition,[4]; at 3.7 µM,-25%
same,growth inhibition,[4]; [14],52%
same,growth inhibition,[4]; at 11.0 µM,39%
same,growth inhibition,[4]; at 33.0 µM,50%
same,growth inhibition,[4]; [15],99% (active)
same,growth inhibition,[4]; at 50.0 µM,70.3% (active)
same,growth inhibition,[4]; at 100.0 µM,84% (active)
same,growth inhibition,[5]; at 1.2 µM,-26%
same,growth inhibition,[5]; at 3.7 µM,-12%
same,growth inhibition,[5]; at 11.0 µM,42%
same,growth inhibition,[5]; at 33.0 µM,24%
same,growth inhibition,[5]; at 100.0 µM,75% (active)
same,growth inhibition,[6]; [14],-11%
same,growth inhibition,[6]; [15],90% (active)
same,growth inhibition,[6]; at 50.0 µM,81.2% (active)
same,growth inhibition,[7]; [14],39%
same,growth inhibition,[7]; [15],86% (active)
same,growth inhibition,[7]; at 50.0 µM,83% (active)
same,growth inhibition,[8]; at 1.2 µM,-8%
same,growth inhibition,[8]; at 3.7 µM,50%
same,growth inhibition,[8]; [14],8%
same,growth inhibition,[8]; at 11.0 µM,41%
same,growth inhibition,[8]; at 33.0 µM,30%
same,growth inhibition,[8]; [15],94% (active)
same,growth inhibition,[8]; at 50.0 µM,86% (active)
same,growth inhibition,[8]; at 100.0 µM,83% (active)
same,growth inhibition,[9]; at 1.2 µM,-7%
same,growth inhibition,[9]; at 3.7 µM,-13%
same,growth inhibition,[9]; at 11.0 µM,23%
same,growth inhibition,[9]; at 33.0 µM,23%
same,growth inhibition,[9]; at 100.0 µM,70% (active)
same,growth inhibition,[10]; at 1.2 µM,0%
same,growth inhibition,[10]; at 3.7 µM,-4%
same,growth inhibition,[10]; at 11.0 µM,54%
same,growth inhibition,[10]; at 33.0 µM,51%
same,growth inhibition,[10]; at 100.0 µM,85% (active)
same,growth inhibition,[11]; at 1.2 µM,-11%
same,growth inhibition,[11]; at 3.7 µM,-3%
same,growth inhibition,[11]; at 11.0 µM,46%
same,growth inhibition,[11]; at 33.0 µM,52%
same,growth inhibition,[11]; at 100.0 µM,93% (active)
same,growth inhibition,[12]; [14],50%
same,growth inhibition,[12]; [15],99% (active)
same,growth inhibition,[12]; at 50.0 µM,83.8% (active)
same,growth inhibition,[13]; at 1.2 µM,-23%
same,growth inhibition,[13]; at 3.7 µM,-29%
same,growth inhibition,[13]; at 11.0 µM,15%
same,growth inhibition,[13]; at 33.0 µM,39%
same,growth inhibition,[13]; at 100.0 µM,75% (active)
